Activity calls are given as the source filed them.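 The calls were made as follows: active = inhibition at or above 50% relative to wild type and mutant plate controls; inactive = inhibition below 50%.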

This assay in a line: loss of swimming-algae plug formation – whole organism, Chlamydomonas reinhardtii, WT vs cilia-less mutant, absorbance, 96-well, primary screen (AID 463189).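 Also: 0% = wild type cc124 cells in DMSO and 100% = ciliumless bld1 mutant cells.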 The note with it: Chlamydomonas reinhardtii gravitaxis, OD600 absorbance, 2 days; at 10 µM; stronger effect = higher value.
On to `COc1ccc(-n2nc(C(F)(F)F)cc2-c2ccc(Cl)cc2)cc1`, for which the inhibition was -10.1% (inactive).

As for `CN1C2CCC1CC(OC(c1ccccc1)c1ccccc1N)C2` (stereo not drawn), the inhibition was -4.19% (inactive).

As for `CC(N)Cc1c[nH]c2ccc(O)cc12` (stereo not drawn), the inhibition was 7.26% (inactive).

`Cc1c(C(=O)c2cccc3ccccc23)c2cccc3c2n1[C@H](CN1CCOCC1)CO3`: the inhibition is 9.81% (inactive).

In the case of `Ic1ccccc1CNC1C2CCN(CC2)C1C(c1ccccc1)c1ccccc1` (stereo not drawn), the inhibition is 75.8% (active).

For the compound `CCCN(CCC)C1CCc2ccc(O)cc2C1` (stereo not drawn), the inhibition was 1.06% (inactive).

Turning to `NCCCP(=O)(O)O`, the inhibition was 13.9% (inactive).

On to `NCC(O)c1ccc(O)cc1` (stereo not drawn), for which the inhibition was 5.37% (inactive).

With `CCCCc1ccc(C(=O)O)nc1`, the inhibition is -11.3% (inactive).

In the case of `CCCC[N+]1(C)C2CC(OC(=O)[C@H](CO)c3ccccc3)CC1C1OC12` (stereo partly drawn), the inhibition was -7.48% (inactive).

With `CNCCc1c[nH]c2ccc(O)cc12`, the inhibition was 8.6% (inactive).

`CC(C)Oc1cccnc1N(C)C1CCN(Cc2ccccc2)CC1`: the inhibition is 54.9% (active).

With `CC(C)c1cccc(C(C)C)c1O`, the inhibition is -3.28% (inactive).

Take `OC1CCCCC1N1CCC(c2ccccc2)CC1` (stereo not drawn): the inhibition was 3.25% (inactive).

Take `NC(Cc1ccc(N(CCCl)CCCl)cc1)C(=O)O` (stereo not drawn): the inhibition is 3.86% (inactive).

`O=C(Cc1ccc(Cl)c(Cl)c1)N1CCCCC1CN1CCCC1` (stereo not drawn): the inhibition was 1.42% (inactive).

For `CN1C(=O)CCS(=O)(=O)C1c1ccc(Cl)cc1` (stereo not drawn), the inhibition is 9.97% (inactive).

As for `CC(C)(C)c1cc(C=C(C#N)C#N)cc(C(C)(C)C)c1O`, the inhibition was 1.13% (inactive).

As to `CCCN(CCC)[C@@H]1CCc2cccc(O)c2C1`, the inhibition was -6.71% (inactive).

Regarding `CNC(=O)OCC[N+](C)(C)C`, the inhibition was -0.129% (inactive).

As for `CC(=O)NCCc1c[nH]c2ccccc12`, the inhibition was 7.09% (inactive).

Regarding `C[C@@H]1O[C@@H](O[C@H]2C[C@@H](O)[C@]3(CO)[C@@H]4C(CC[C@]3(O)C2)[C@@]2(O)CC[C@H](C3COC(=O)C3)[C@@]2(C)C[C@H]4O)[C@H](O)[C@H](O)[C@H]1O` (stereo partly drawn), the inhibition is 0.796% (inactive).

Regarding `COc1cc(CC(C)N)c(OC)cc1I` (stereo not drawn), the inhibition was -7.42% (inactive).

For `NCc1cc(=O)[nH]o1`, the inhibition was 5.71% (inactive).

As to `NC(=O)COc1c(F)cc(SCCNS(=O)(=O)c2ccccc2)cc1F`, the inhibition is 4.45% (inactive).

In the case of `Cc1cccc(C)c1NC1=NCCCS1`, the inhibition was 6.94% (inactive).

On to `CN(N=O)c1cc(O)ccc1O`, for which the inhibition was 2.32% (inactive).

Consider `C/C(O)=C(\C#N)C(=O)Nc1cc(Br)ccc1Br`, for which the inhibition is 2.1% (inactive).

Turning to `CNCCc1ccc(O)c(O)c1`, the inhibition is 8.08% (inactive).

With `CC12NC(Cc3ccccc31)c1ccccc12` (stereo not drawn), the inhibition was 2.33% (inactive).

Take `COc1ccc(CCN)cc1O`: the inhibition is 4.96% (inactive).

As for `NC(Cc1cc(O)c(O)cc1O)C(=O)O` (stereo not drawn), the inhibition is -1.78% (inactive).

In the case of `O=C(CCCN1CCC2(CC1)C(=O)N(CCc1ccc(N=C=S)cc1)CN2c1ccccc1)c1ccc(F)cc1`, the inhibition was 2.53% (inactive).

Take `NCC#Cc1ccccc1`: the inhibition is 1.68% (inactive).

Regarding `CNc1ccc2oc(C[C@H]3O[C@@]4(CC[C@H]3C)O[C@H]([C@H](C)C(=O)c3ccc[nH]3)[C@H](C)C[C@H]4C)nc2c1C(=O)O`, the inhibition was 84.5% (active).

With `c1ccc(CCCN2CCN(CCOC(c3ccccc3)c3ccccc3)CC2)cc1`, the inhibition is 20% (inactive).

As to `C[C@]12CC[C@H](OS(=O)(=O)O)CC1=CC[C@@H]1[C@@H]2CC[C@]2(C)C(=O)CC[C@@H]12`, the inhibition was 6.73% (inactive).

On to `C[N+](C)(C)CC#CCOC(=O)Nc1cccc(Cl)c1`, for which the inhibition was 2.56% (inactive).

(Values after PubChem BioAssay.)
